# Laboratory results from PubChem BioAssay AID687016 (The Scripps Research Institute Molecular Screening Center, 2013).
# Screen size: about 370,000 compounds; about 2,800 (0.76%) were called active. What follows is part of a selection rich in actives, with near analogues and random picks from the rest. Unmarked numbers belong to inactive results. Rule as the data show it: active = inhibition above about 21%; inactive = the rest.
# Target: E3 ubiquitin-protein ligase UHRF1 (Homo sapiens) (UniProt Q96T88)
# Test: UHRF1 methylated DNA binding inhibitors, primary screen, counter-screen for MBD2 inhibitor project, biochemical, TR-FRET, human UHRF1, single concentration (AID 687016);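 also: UHRF1 SRA domain binding a hemimethylated CpG hairpin DNA probe; 0% = median of test compound wells and 100% = reference inhibitor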
# Conditions: UHRF1 binding to methylated oligo, at 4.4 µM, active compounds read high
# Sequence of E3 ubiquitin-protein ligase UHRF1 (Homo sapiens) (Q96T88 whole entry, looked up, the tested form may be a part): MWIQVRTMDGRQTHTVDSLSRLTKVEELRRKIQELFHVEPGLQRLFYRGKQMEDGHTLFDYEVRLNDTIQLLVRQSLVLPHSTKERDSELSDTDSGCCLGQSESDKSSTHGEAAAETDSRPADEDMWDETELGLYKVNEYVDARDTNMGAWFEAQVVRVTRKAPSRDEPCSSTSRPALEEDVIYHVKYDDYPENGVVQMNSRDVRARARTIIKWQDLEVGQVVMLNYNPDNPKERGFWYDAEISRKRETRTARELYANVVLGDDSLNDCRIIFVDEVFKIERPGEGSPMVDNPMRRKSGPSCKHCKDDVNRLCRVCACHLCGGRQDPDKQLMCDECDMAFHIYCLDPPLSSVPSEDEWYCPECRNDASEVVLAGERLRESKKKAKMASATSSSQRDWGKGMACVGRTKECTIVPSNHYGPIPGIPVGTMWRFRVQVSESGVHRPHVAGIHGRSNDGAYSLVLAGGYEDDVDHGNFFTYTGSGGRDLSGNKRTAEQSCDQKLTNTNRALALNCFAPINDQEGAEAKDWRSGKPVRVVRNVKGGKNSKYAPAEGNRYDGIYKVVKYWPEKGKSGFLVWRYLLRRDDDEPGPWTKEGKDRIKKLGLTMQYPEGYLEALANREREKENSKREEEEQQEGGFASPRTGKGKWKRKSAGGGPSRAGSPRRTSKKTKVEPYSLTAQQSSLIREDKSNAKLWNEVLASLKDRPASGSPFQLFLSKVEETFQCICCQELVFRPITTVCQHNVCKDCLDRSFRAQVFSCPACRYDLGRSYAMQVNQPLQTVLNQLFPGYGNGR
row,SMILES,inhibition
1,Clc1ccc(-n2c(COc3ccccc3)nnc2SCc2nc3ccccc3[nH]2)cc1,-1.31%
2,Nc1ncnc2c1ncn2[C@@H]1O[C@H](C(=O)NCC(F)(F)F)[C@@H](O)[C@H]1O,-0.85%
3,CC(C)(C)C(=O)CN1C2=NCCN2c2ccccc21,0.42%
4,Nc1ncnc2c1ncn2C1OC(CO)CC1O (stereo not drawn),60.9% (active)
5,COc1ccc(N2CCN(C(=O)c3cccs3)CC2)cc1,-7.02%
6,CCC(CO)Nc1cccc2c1S(=O)(=O)N(Cc1cn(Cc3ccccc3C(F)(F)F)nn1)Cc1ccccc1O2 (stereo not drawn),2.09%
7,CN(C(=O)COC(=O)c1cc(=O)[nH]c2ccccc12)C1CCCCC1,-1.98%
8,CN(CC#CCC(c1ccccc1)c1ccccc1)C(C)(C)C,-0.47%
9,O=C(NCCCNC(=O)c1ccccc1Cl)c1cnccn1,4.5%
10,COC(=O)[C@H](C(C)C)N(CCCc1cn(Cc2ccccc2)nn1)S(=O)(=O)c1ccc(F)cc1Br,7.41%
11,FC(F)(F)c1ccccc1Cc1c(-c2ccccc2)nc2c3ccccc3ccn12,14.2%
12,Cc1ccc(C(=O)COC(=O)CCCC(=O)NC2CCCCC2)cc1[N+](=O)[O-],48.1% (active)
13,CCN(C(=O)COC(=O)c1cc(S(=O)(=O)N2CCc3ccccc32)ccc1OC)C1CCS(=O)(=O)C1 (stereo not drawn),-0.66%
14,CCN(CC)C(=O)CC[C@H]1CC[C@]2(CCCN(Cc3ccc(Cl)cc3)C2)O1,-2.85%
15,COCCN(C(=O)c1ccco1)c1nnc(-c2ccc(OC)cc2)s1,-1.02%
16,CCN(Cc1ccccc1)C(=O)CSc1nc(C)cc2c1C(=O)OC2,26% (active)
17,COc1cccc(Cn2cc(COC(=O)Nc3ccc(F)cc3)nn2)c1,0.48%
18,O=C(CC(n1cncn1)C(Cl)(Cl)Cl)c1ccc([N+](=O)[O-])cc1 (stereo not drawn),0.74%
19,O=C(CCS(=O)(=O)c1ccc(Br)cc1)NCCc1ccc(Cl)cc1,0.15%
20,CC(=O)Nc1ccccc1Sc1ccc2c3c(cccc13)C(=O)N(c1ccc(C)cc1)C2=O,21.6% (active)
21,Cc1nc(SCC(=O)NC2CCCCC2C)c(C#N)c(C)c1C (stereo not drawn),3.02%
22,Cc1nc2ccc(C(=O)N3CCN(C(=O)C(C)(C)C)CC3)cc2n1C1CCCC1,0.45%
23,COc1ccc(Cn2c(=O)oc3ccccc32)cc1,-0.71%
24,Cc1ccc(-c2nnc(SCC(=O)Nc3ccc(Oc4ccccc4)cc3)n2Cc2ccco2)cc1,-0.31%
25,Cc1cc2c(c(=O)n1Cc1ccco1)C(c1ccccc1)C(C#N)=C(N)O2 (stereo not drawn),32.8% (active)
26,C#CCCN([C@H](C(=O)OC)C(C)C)S(=O)(=O)c1ccc(F)cc1Br,-0.78%
27,CCS(=O)(=O)Nc1cc(C(=O)OC)ccc1C(=O)OC,-4.74%

row,SMILES,inhibition
1,COc1ccc(-c2nnc(SCC(=O)c3ccc4c(c3)OCCO4)o2)cc1,-0.81%
2,O=C(COC(=O)Cc1ccc([N+](=O)[O-])cc1)NC1CCCCCC1,45.9% (active)
3,CCCOc1ccc(Oc2c(Cl)cnn(Cc3cccc4ccccc34)c2=O)cc1,2.95%
4,CCc1ccc(NC(=O)C(C)OC(=O)/C=C/c2cccc([N+](=O)[O-])c2)cc1 (stereo not drawn),21.5% (active)
5,CC(C)(C)NC(=O)NC(=O)CN1CCC(Cc2ccccc2)CC1,38.1% (active)
6,Cc1cc(C)c2nc3nc(C)cc(C)c3c(N)c2c1,26.9% (active)
7,COC[C@@H]1CCCN1c1ccc2c(c1)O[C@H](C)CCN(C1CC1)S2(=O)=O,-3.33%
8,Cc1ccc(-c2nc(C3CCCN(S(=O)(=O)c4ccc(Br)s4)C3)no2)cc1 (stereo not drawn),1.59%
9,COc1ccccc1C(=O)CSc1nnc(-c2ccccn2)n1-c1ccccc1,0.85%
10,CCOC(=O)CSc1nc(C)cc2c1C(=O)OC2,-0.04%
11,CCCCn1c(N)c(N(CC(C)C)C(=O)C2CSC3(C)CCC(=O)N23)c(=O)[nH]c1=O (stereo not drawn),28.1% (active)
12,O=S1(=O)c2c(cccc2N2CCSCC2)Oc2ccccc2CN1Cc1cn(Cc2ccc(F)cc2)nn1,2.59%
13,C[C@H]1CCC/C=C/C(=O)c2c(O)cc(O)cc2CC(=O)O1,0.98%
14,CCOCCOC(=O)C1=C(C)NC(=O)NC1c1ccc2c(c1)OCO2 (stereo not drawn),31.3% (active)
15,COc1ccccc1N(CC(=O)N/N=C(\C)c1ccccc1O)S(=O)(=O)c1ccc(C)cc1,-1.56%
16,FC(F)(F)c1cccc(Cn2ccc3ccc(-c4ccc5ccn(Cc6ccccc6)c5c4)cc32)c1,0.27%
17,CC(C)c1ccc(NC2CCCN(C(=O)c3ccncc3)C2)cc1 (stereo not drawn),1.9%
18,CCOC(=O)c1ccc2[nH]c(C)c(CN3CCN(C)CC3)c(=O)c2c1,-2.6%
19,COc1ccc(N2C(=O)C(CC(=O)Nc3ccccc3)N(Cc3ccc(OC)c(OC)c3)C2=O)cc1 (stereo not drawn),1.08%
20,Cc1noc(C)c1NC(=O)Nc1cccc2c1O[C@H](CN(C)C(=O)Nc1ccccc1)[C@@H](C)CN([C@H](C)CO)C2=O,-2.78%
21,COc1ccc(CN2C/C(=C/c3ccccc3)N3C(=O)C[C@@H](c4ccccc4)N=C23)c(OC)c1,-0.02%
22,CCC(=O)OCCCN1C(=O)CCC12CCC(c1ccccc1)CC2 (stereo not drawn),-3.69%
23,COc1ccccc1CCNC(=O)C1CCN(c2nc(C)cc(C)n2)CC1,2.65%
24,Cc1nn2c3ccccc3nc2n(C)c1=O,64.7% (active)
25,Brc1ccc2nc(-c3ccccc3)c(Cc3ccccc3)n2c1,11%
26,O=C(CN1CCCCCC1)Nc1c(Cl)cc(Cl)cc1Cl,-0.79%
